Data on three compounds can be found in PubChem BioAssay (NCATS).

Records with an inconclusive call do not appear. A number with no mark means an inactive call. Active and inactive are the calls of the source. The call rests on the fitted dose curve.
On the % scale 0 is the no-effect control and ±100 the full control effect.

This assay is described as follows: Cytotoxicity counterscreen for inhibitors of SARS-CoV-2 cell entry (AID 1645845). Further: nearly all actives have a fitted effect of over 50% in size. The conditions noted are these: cell viability (SARS-CoV-2 entry assay cells); series mostly up to 57.1 µM; activity change, negative = cytotoxicity: at the top concentration. A digest of the protocol: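 After a 15 min room-temperature ATPLite 1step step, luminescence reflected ATP remaining in HEK293-ACE2 cells exposed to compound for 1 h plus 48 h at 37 C, with percent activity set by cell and no-cell controls.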
As to `Cc1[nH]c(/C=C2\C(=O)Nc3ccccc32)c(C)c1CCC(=O)O`, the compound was classed as inactive.

Consider `Cc1cc(C)c(CNC(=O)c2cc(-c3ccc(CN4CCOCC4)cc3)cc3c2cnn3C2CCCC2)c(=O)[nH]1`, for which the “activity change, negative = cytotoxicity” value was 4.72%.

Take `CC1(C)CC[C@]2(C(=O)O)CC[C@]3(C)C(=CC[C@@H]4[C@@]5(C)C[C@@H](O)[C@H](O)C(C)(C)[C@@H]5CC[C@]43C)[C@@H]2C1`: the result was inactive.
